# This is one part of the list. The hit rate among all sequences tested is not known here.
# B1: HC981 (peptide)
# chain: CAVTKYIMTCAGNASASA
# B2: HC2375 (peptide)
# chain: CAEVPCHHPSAGNASASA
# B3: HC1198 (peptide)
# chain: CAAPNYTFALAGNASASA
# B4: HC1546 (peptide)
# chain: CAGDPPQPEYAGNASASA
# B5: FS-2319 (peptide)
# chain: CARVRRQIHAAGNASASA
# B6: FS-2842 (peptide)
# chain: CARVRKDGGGAGNASASA
# B7: FS-2245 (peptide)
# chain: CARVRRLFCRAGNASASA
# B8: FS-3123 (peptide)
# chain: CARVRRAIPRAGNASASA
# B9: HC279 (peptide)
# chain: CARCWVAMTPAGNASASA
# B10: HC1652 (peptide)
# chain: CASVSHARPRAGNASASA
# B11: FS-2621 (peptide)
# chain: CARVRRAATPAGNASASA
# B12: FS-2106 (peptide)
# chain: CARVRRAGQGAGNASASA
# B13: HC6 (peptide)
# chain: CAMEEFSQHLAGNASASA
# B14: CS9 (peptide)
# chain: CAADTVDGAGAGNASASA
# B15: HC1671 (peptide)
# chain: CADEECSQHLAGNASASA
# B16: HC2163 (peptide)
# chain: CAEAVTSTWVAGNASASA
# B17: HC1829 (peptide)
# chain: CAYTPCSGSWAGNASASA
# B18: HC2195 (peptide)
# chain: CAEVHTSTWVAGNASASA
# B19: HC1249 (peptide)
# chain: CADPSHITAEAGNASASA
# B20: FS-3016 (peptide)
# chain: CARPDRSSQGAGNASASA
# B21: HC1093 (peptide)
# chain: CAAFKIMSGEAGNASASA
# B22: FS-1877 (peptide)
# chain: CAAGRRSEAEAGNASASA
# B23: FS-2057 (peptide)
# chain: CARPPRPAQGAGNASASA
# B24: FS-3130 (peptide)
# chain: CARWGRSAQGAGNASASA
# B25: FS-1853 (peptide)
# chain: CARFKRWKAEAGNASASA
# B26: FS-1700 (peptide)
# chain: CARFKKFATEAGNASASA
# B27: FS-3125 (peptide)
# chain: CARVRREDTPAGNASASA
# B28: FS-2388 (peptide)
# chain: CARVRRSTAEAGNASASA
# B29: HC1646 (peptide)
# chain: CAFTAGYSGGAGNASASA
# B30: HC2337 (peptide)
# chain: CAESPCHRPSAGNASASA
# B31: HC1929 (peptide)
# chain: CATTPCSGSYAGNASASA
# B32: HC2504 (peptide)
# chain: CASTICSAHLAGNASASA
# B33: HC552 (peptide)
# chain: CAVPGAVYTFAGNASASA
# B34: HC781 (peptide)
# chain: CAPAAYAAQGAGNASASA
# B35: FS-1944 (peptide)
# chain: CARALRSSGTAGNASASA
# B36: FS-2641 (peptide)
# chain: CARALRSVSRAGNASASA
# B37: FS-1796 (peptide)
# chain: CARTDRSSDRAGNASASA
# B38: FS-2325 (peptide)
# chain: CARALRSLDLAGNASASA
# B39: FS-3076 (peptide)
# chain: CARSCRAAQAAGNASASA
# B40: FS-3174 (peptide)
# chain: CARVRRQLDRAGNASASA
# B41: FS-2535 (peptide)
# chain: CARVRRAAQAAGNASASA
# B42: FS-2105 (peptide)
# chain: CARVRRAAQGAGNASASA
# B43: HC1914 (peptide)
# chain: CATTPCSGKWAGNASASA
# Molecular target: furin, P09958
# Assay: furin cleavage Z-score vs untreated control; higher = more cleavage, active = 3.5 or more, inactive = 1 or less, 8 variable residues between constant flanks
# In short: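 Purified furin cleaved 8-mer peptides that were fused to a cDNA oligonucleotide and held on magnetic beads by their N-terminus. Each 0.01 ml reaction used a 1:10 enzyme:substrate ratio in 50 mM HEPES pH 7.5 with CaCl2 and NaCl and ran 7.5, 15 or 30 min. Released DNA was adapter-tagged by PCR and sequenced, and read counts gave abundance. The cleavage Z-score came from log counts against furin-free reactions, lowess-adjusted and scaled by median absolute deviation.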
# Chain of furin, P09958 (P09958 whole entry): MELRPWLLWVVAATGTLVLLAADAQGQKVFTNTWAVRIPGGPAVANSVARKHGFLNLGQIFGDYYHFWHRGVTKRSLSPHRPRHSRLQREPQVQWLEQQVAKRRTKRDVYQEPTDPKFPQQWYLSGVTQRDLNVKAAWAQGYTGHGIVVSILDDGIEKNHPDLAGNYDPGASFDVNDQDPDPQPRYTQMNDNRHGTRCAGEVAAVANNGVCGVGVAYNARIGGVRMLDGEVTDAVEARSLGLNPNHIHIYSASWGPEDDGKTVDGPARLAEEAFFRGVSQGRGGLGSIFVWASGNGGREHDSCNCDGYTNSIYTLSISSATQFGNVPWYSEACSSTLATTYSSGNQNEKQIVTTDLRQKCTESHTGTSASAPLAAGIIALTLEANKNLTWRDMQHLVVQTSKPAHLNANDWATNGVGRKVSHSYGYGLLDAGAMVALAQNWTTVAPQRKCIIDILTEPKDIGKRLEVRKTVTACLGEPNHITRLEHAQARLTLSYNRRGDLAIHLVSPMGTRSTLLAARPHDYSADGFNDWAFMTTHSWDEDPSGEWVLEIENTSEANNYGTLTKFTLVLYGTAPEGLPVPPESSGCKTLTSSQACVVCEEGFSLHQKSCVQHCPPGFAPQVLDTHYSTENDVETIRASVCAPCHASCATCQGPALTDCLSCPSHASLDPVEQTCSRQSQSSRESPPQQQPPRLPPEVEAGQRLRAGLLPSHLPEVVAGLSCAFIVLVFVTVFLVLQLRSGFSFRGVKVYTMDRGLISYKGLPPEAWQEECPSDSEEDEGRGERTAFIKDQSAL
Sequence,furin cleavage Z-score (7.5 min),furin cleavage Z-score (15 min),furin cleavage Z-score (30 min)
B1,-0.549 (inactive),-0.794 (inactive),0.2 (inactive)
B2,0.748 (inactive),1.23,0.223 (inactive)
B3,-1.92 (inactive),-0.299 (inactive),-0.368 (inactive)
B4,-0.406 (inactive),-0.628 (inactive),0.347 (inactive)
B5,8.32 (active),8.68 (active),7.57 (active)
B6,-0.741 (inactive),1.03,-1.03 (inactive)
B7,0.941 (inactive),1.51,0.361 (inactive)
B8,5.13 (active),4.64 (active),6.32 (active)
B9,-1.59 (inactive),1.01,-0.0231 (inactive)
B10,0.173 (inactive),-1.3 (inactive),-0.282 (inactive)
B11,11.8 (active),12.6 (active),10.3 (active)
B12,3.76 (active),5.43 (active),4.94 (active)
B13,-0.132 (inactive),-1.04 (inactive),-0.188 (inactive)
B14,0.142 (inactive),-1.09 (inactive),-0.572 (inactive)
B15,0.117 (inactive),0.56 (inactive),-0.0902 (inactive)
B16,1.01,-0.993 (inactive),-0.235 (inactive)
B17,-0.863 (inactive),-0.615 (inactive),-0.179 (inactive)
B18,0.614 (inactive),-0.225 (inactive),1.53
B19,-0.448 (inactive),-0.687 (inactive),-1.36 (inactive)
B20,-1.72 (inactive),-1.8 (inactive),-1.46 (inactive)
B21,-0.371 (inactive),-0.656 (inactive),-1.3 (inactive)
B22,-2 (inactive),-1.75 (inactive),-0.59 (inactive)

Sequence,furin cleavage Z-score (7.5 min),furin cleavage Z-score (15 min),furin cleavage Z-score (30 min)
B23,-0.496 (inactive),-0.739 (inactive),-0.973 (inactive)
B24,4.05 (active),4 (active),4.18 (active)
B25,3.27,4.72 (active),6.24 (active)
B26,0.401 (inactive),0.983 (inactive),-0.463 (inactive)
B27,7.61 (active),7.5 (active),6.22 (active)
B28,12.5 (active),12.2 (active),8.54 (active)
B29,-0.828 (inactive),-0.656 (inactive),-0.88 (inactive)
B30,1.16,0.888 (inactive),-0.202 (inactive)
B31,-0.34 (inactive),-0.574 (inactive),0.025 (inactive)
B32,1.31,-0.501 (inactive),1.12
B33,-0.518 (inactive),0.509 (inactive),-0.772 (inactive)
B34,0.244 (inactive),1.54,0.00948 (inactive)
B35,-0.0204 (inactive),-0.353 (inactive),0.495 (inactive)
B36,-0.658 (inactive),-0.337 (inactive),0.074 (inactive)
B37,-0.725 (inactive),-1.9 (inactive),-1.59 (inactive)
B38,3.52 (active),2.8,4.65 (active)
B39,0.547 (inactive),1.19,1.76
B40,10.3 (active),12.6 (active),9.92 (active)
B41,8.23 (active),7.6 (active),6.83 (active)
B42,8.98 (active),8.61 (active),7.68 (active)
B43,-1.59 (inactive),1.19,-1.38 (inactive)

# From the supplement of paper PMC3545927
